Among all 310,000 compounds or so, about 14,000 (4.5%) showed an effect of 50% or more. The effect is printed as a negative number. What follows is part of a selection rich in strong results, with near analogues and random picks from the rest.
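Note: peak tail current of the secondary pulse compared with the same well before compound.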

Sequence of human ether-à-go-go-related gene (hERG) potassium channel (Q12809 whole entry, looked up): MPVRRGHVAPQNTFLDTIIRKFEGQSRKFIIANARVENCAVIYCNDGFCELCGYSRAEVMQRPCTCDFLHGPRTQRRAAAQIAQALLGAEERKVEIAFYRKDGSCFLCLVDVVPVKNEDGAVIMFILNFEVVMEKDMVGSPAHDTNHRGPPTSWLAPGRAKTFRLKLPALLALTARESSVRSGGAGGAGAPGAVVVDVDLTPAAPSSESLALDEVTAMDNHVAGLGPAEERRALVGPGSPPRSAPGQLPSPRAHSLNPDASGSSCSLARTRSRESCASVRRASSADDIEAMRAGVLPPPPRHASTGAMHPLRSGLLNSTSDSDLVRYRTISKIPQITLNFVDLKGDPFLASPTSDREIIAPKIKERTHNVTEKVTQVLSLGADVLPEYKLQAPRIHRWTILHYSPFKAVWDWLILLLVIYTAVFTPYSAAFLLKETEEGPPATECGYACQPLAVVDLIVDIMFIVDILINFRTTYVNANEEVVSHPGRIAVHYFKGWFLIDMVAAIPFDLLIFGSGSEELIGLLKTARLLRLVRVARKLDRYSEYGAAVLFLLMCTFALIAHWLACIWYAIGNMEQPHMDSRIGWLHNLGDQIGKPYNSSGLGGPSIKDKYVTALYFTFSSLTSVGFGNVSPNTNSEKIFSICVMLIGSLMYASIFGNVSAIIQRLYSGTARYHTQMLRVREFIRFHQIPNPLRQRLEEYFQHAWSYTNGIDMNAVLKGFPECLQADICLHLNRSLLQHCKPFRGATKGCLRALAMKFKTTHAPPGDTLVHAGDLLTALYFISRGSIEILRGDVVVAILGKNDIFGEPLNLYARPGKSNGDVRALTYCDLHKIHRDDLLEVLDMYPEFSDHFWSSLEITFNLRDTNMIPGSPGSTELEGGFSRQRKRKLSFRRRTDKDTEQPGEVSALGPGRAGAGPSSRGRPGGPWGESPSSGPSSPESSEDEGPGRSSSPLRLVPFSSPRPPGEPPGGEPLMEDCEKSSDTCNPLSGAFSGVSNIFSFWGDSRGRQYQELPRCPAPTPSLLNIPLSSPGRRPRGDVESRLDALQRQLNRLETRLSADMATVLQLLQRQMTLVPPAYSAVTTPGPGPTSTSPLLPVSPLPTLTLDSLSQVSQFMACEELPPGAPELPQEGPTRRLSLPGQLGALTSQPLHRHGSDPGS

The assay addresses human ether-à-go-go-related gene (hERG) potassium channel (human, UniProt Q12809). The experiment in a line: primary screen, population patch clamp on CHO cells stably expressing hERG; higher = less effect of the substance.
As to `CC(C)(C)SCCNC(=O)CN1C(=O)c2ccccc2S1(=O)=O`, the “hERG current change (%, negative = inhibition) at 10uM” value is -5.6%.
The figure for `O=C(CSc1nnc(CNC(=O)c2ccccc2)o1)c1ccc(Cl)cc1` is -30.3%; for `Cn1cc(/C=C(\NC(=O)c2ccccc2Cl)C(=O)NCCCn2ccnc2)c2ccccc21` it is 8.3%; for `O=S1(=O)c2ccccc2N=NN1Cc1ccc(Cl)cc1` it is 16.1%.
Consider `O=C(/C=C/c1cccc(Br)c1)NC1CCN(Cc2ccccc2)CC1`, for which the “hERG current change (%, negative = inhibition) at 10uM” value is given as -71.1%.
Turning to `CC1(C)CC(N2CCOCC2)=CC(=[N+]2CCOCC2)C1.[I-]`, the “hERG current change (%, negative = inhibition) at 10uM” value was 8.01%.
For the molecule `COc1ccc(N2CC(O)(c3ccc(C)cc3)[N+]3=C2CCCC3)cc1.[Br-]` (centres unmarked), the “hERG current change (%, negative = inhibition) at 10uM” value was -38.9%.
Turning to `O=C(COc1ccc(Cl)cc1)N(Cc1ccco1)C1CCS(=O)(=O)C1` (centres unmarked), the “hERG current change (%, negative = inhibition) at 10uM” value is reported as -20.5%.
As for `Cc1ccc(-n2cc(CN(C)Cc3ncc[nH]3)c(-c3cccc(C)c3)n2)cc1`, the “hERG current change (%, negative = inhibition) at 10uM” value is recorded as -34.8%.
As for `Cc1sc(-c2c(C#N)c(N)nc3c2CCCCCC3)cc1[N+](=O)[O-]`, the figure is -4.1%.
As for `CC(C)C(=O)NC(=S)Nc1sc2c(c1C(N)=O)CCCC2`, the “hERG current change (%, negative = inhibition) at 10uM” value is recorded as 13.5%.
The figure for `Cc1ccc(S(=O)(=O)N(CC(=O)NCc2ccncc2)Cc2ccccc2F)cc1` is -78.6%; for `COc1ccccc1C(=O)N/N=C(\C)c1ccc(NC(=O)C2CC2)cc1` it is -3.62%; for `O=C(CSc1ccc2nnc(-c3cccnc3)n2n1)N1CCOCC1` it is -25%.
As to `O=C(CSc1ncccn1)N/N=C/c1ccccc1[N+](=O)[O-]`, the “hERG current change (%, negative = inhibition) at 10uM” value was 11.3%.
As for `CCCCN(CC)CCCNC(=O)c1cc2c(=O)[nH]c3ccccc3c2s1`, the figure is -0.682%; as for `CC(=O)Nc1ccc(C(=O)NCCc2ccccc2)cc1`, 12.9%.
As for `Cc1ccc(Nc2nnc(SCc3cc(=O)n4cc(C)ccc4n3)s2)cc1`, the figure is -36.6%; as for `c1ccc2c(c1)CCCC2NC1=NCCC1` (centres unmarked), -2.53%; as for `Cc1c(NC(=O)COC(=O)c2ccc(Br)o2)c(=O)n(-c2ccccc2)n1C`, 13.8%.
As for `CCCCn1c(-c2cccc(C)c2)nc2cc3[nH]c(=O)c(C(C)C)nc3cc21`, the figure is 0.235%.
For `COc1ccc2nc(/C=N/NC(=O)CCCCCNC(=O)OC(C)(C)C)ccc2c1`, the “hERG current change (%, negative = inhibition) at 10uM” value is reported as -0.0758%.
`COc1cccc(-n2c(SCC(N)=O)nnc2-c2ccco2)c1`: the “hERG current change (%, negative = inhibition) at 10uM” value is 13.7%.
As for `CCOc1cc(C(=S)N2CCOCC2)ccc1OS(=O)(=O)c1ccccc1`, the figure is -10%; as for `Cc1ccc(S(=O)(=O)N/N=C/c2ccccc2O)cc1`, 12.9%.
Regarding `O=C(NCC1CCCO1)C1CCN(C2CCN(CCCC3CCCC3)CC2)CC1` (centres unmarked), the “hERG current change (%, negative = inhibition) at 10uM” value is -58%.
Consider `CCOC(=O)c1cc(-c2ccccc2)n(CCC(=O)N2CCN(c3ccc(OC)cc3)CC2)c1C`, for which the “hERG current change (%, negative = inhibition) at 10uM” value was -25.5%.
In the case of `CN1C(=O)N(C)c2ccc(Br)c3cccc1c23`, the “hERG current change (%, negative = inhibition) at 10uM” value is recorded as 23.5%.
As for `CC(Oc1ccc(-c2ccccc2)c(F)c1)c1ccn(S(=O)(=O)c2ccc(F)cc2)n1` (centres unmarked), the figure is 16%; as for `COc1ccc(C(O)(CCc2ccccc2)CCN2CCCCC2)cc1.Cl` (centres unmarked), -17.5%; as for `CC(C)=CCCC1=CCC2C(=O)NNC(=O)C2C1` (centres unmarked), 9.53%.
For the molecule `COC(=O)c1ccc(CN2CCN(CCC(C)C)C(CCO)C2)cc1` (centres unmarked), the “hERG current change (%, negative = inhibition) at 10uM” value is -25.7%.
As for `CN(C)CCNC(=O)/C(=C/c1ccc(-c2ccc(Cl)cc2)o1)NC(=O)c1ccccc1`, the figure is -80.9%; as for `COCCN1CCN(Cc2nc(Cc3ccc(OC)c(OC)c3)no2)CC1`, 3.84%; as for `CSc1nncc(-c2ccc(F)c(F)c2)n1`, 10.8%.
As for `Cc1ccc(-c2cccc(OC(=O)c3ccccc3F)c2)cc1`, the figure is 5.02%.
With `Cc1cc(C)n(CC(=O)NNC(=O)c2ccc(NC(=O)CC#N)cc2)n1`, the “hERG current change (%, negative = inhibition) at 10uM” value is 5.56%.
Take `COc1cccc(C(=O)C2CCCN(Cc3cccn3-c3cccnc3)C2)c1` (centres unmarked): the “hERG current change (%, negative = inhibition) at 10uM” value is -29%.
`CC(C)(C)NC(=O)CSc1nc(O)cc(=O)n1-c1ccccc1F`: the “hERG current change (%, negative = inhibition) at 10uM” value is recorded as 6.39%.
Take `O=C(c1ccc2c(c1)OCO2)C1CCCN(Cc2cc(F)ccc2-n2cccn2)C1` (centres unmarked): the “hERG current change (%, negative = inhibition) at 10uM” value is reported as -74.9%.
Turning to `c1ccc(-c2ccccc2OCCCCn2ccnc2)cc1`, the “hERG current change (%, negative = inhibition) at 10uM” value is -26.4%.
For the molecule `COc1ccc(C(c2nnnn2Cc2ccccc2)N2CCN(c3nc4ccccc4s3)CC2)cc1OC.Cl` (centres unmarked), the “hERG current change (%, negative = inhibition) at 10uM” value is on record as -58.4%.
As for `O=C(O)c1ccc(CNC(=O)c2ccc(S(=O)(=O)N3CCCCC3)cc2)cc1`, the figure is -1.88%.
On to `CCC(=O)Nc1ccc2c(c1)nc(CCN1CCC(C)CC1)n2C`, for which the “hERG current change (%, negative = inhibition) at 10uM” value is listed as 1.48%.
For the molecule `O=C(CCC1CCCN(c2ncccn2)C1)NCc1ccc(F)c(F)c1` (centres unmarked), the “hERG current change (%, negative = inhibition) at 10uM” value was -40.8%.
Consider `Cc1cc(Cl)ccc1OCC(=O)N1CCCN(C(=O)COc2ccc(Cl)cc2C)CC1`, for which the “hERG current change (%, negative = inhibition) at 10uM” value is reported as -58.5%.
As for `COc1ccc2nc(C)cc(N3CCN(S(=O)(=O)c4ccccc4F)CC3)c2c1`, the “hERG current change (%, negative = inhibition) at 10uM” value is on record as -75.9%.
The figure for `CCOC(=O)N1CCN(C(=O)CSc2ccc3nnc(-c4ccccn4)n3n2)CC1` is -36%; for `COC(=O)c1c(SCc2cccc3ccccc23)nc(=O)[nH]c1C` it is 7.87%.
The figure for `C=C[C@]1(C)C=C2CCC3[C@](C)(CCC[C@@]3(C)C(=O)O)C2CC1` (some centres unmarked) is 13.3%.
Consider `CSc1ccc(/C=C/C(=O)NC23CC4CC(CC(C4)C2)C3)cc1`, for which the “hERG current change (%, negative = inhibition) at 10uM” value is 14.6%.
With `COc1ccccc1N(C(C)=O)C1SC(=O)N(c2ccccc2)C1=O` (centres unmarked), the “hERG current change (%, negative = inhibition) at 10uM” value is 14%.
As for `Cc1ccc(S(=O)(=O)Nc2ccc(C(=O)N3CCCC3)cc2)cc1`, the figure is -0.474%; as for `O=C(c1ccco1)N1CCN(S(=O)(=O)c2ccc(Br)s2)CC1`, -16%; as for `Cc1cc(OCCCCNC(C)C)cc(C(C)C)c1.O=C(O)C(=O)O`, -29.6%.
The figure for `CCOC(=O)c1ccc(NC(=O)COc2ccccc2CNC2CCCC2)cc1.Cl` is -78.1%.
For `Cn1c(SCc2c(F)cccc2Cl)nc2c(c1=O)SCC2`, the “hERG current change (%, negative = inhibition) at 10uM” value is reported as 6.6%.
Regarding `O=C(c1cc(F)ccc1F)C1CCCN(C(=O)CSc2ccccn2)C1` (centres unmarked), the “hERG current change (%, negative = inhibition) at 10uM” value was -31.9%.
Regarding `Cc1cccc2sc(N3CCN(C(=O)c4cccs4)CC3)nc12`, the “hERG current change (%, negative = inhibition) at 10uM” value was -9.51%.
As for `Cc1nn(CC(=O)Nc2ccc(S(=O)(=O)N(C)C)cc2)c(C)c1[N+](=O)[O-]`, the figure is -5.89%.
On to `Cc1c2cnn(CC(=O)N3CCC4(CC3)OCCO4)c(=O)c2c(C)n1Cc1cccc(Cl)c1`, for which the “hERG current change (%, negative = inhibition) at 10uM” value was 1.18%.
Consider `Cc1cc(NC(=O)CN2C(=O)NC(C)(c3ccccc3)C2=O)no1` (centres unmarked), for which the “hERG current change (%, negative = inhibition) at 10uM” value is -55.5%.
Consider `COc1cccc(=O)c2c(C)oc(C)c12`, for which the “hERG current change (%, negative = inhibition) at 10uM” value worked out at 3.11%.
As for `CC(=O)N(CC(=O)O)c1ccccc1C(=O)O`, the figure is 12%; as for `COC(=O)c1cc(S(=O)(=O)NCC2CCN(Cc3ccc(C)cc3)CC2)cn1C`, -52%.
The figure for `Cc1ccc(CN2CCN(CCCn3cccn3)CC2CCO)cc1` (centres unmarked) is -66.9%; for `Cc1ccc(OCC(=O)Nc2ccc(C)c(S(=O)(=O)N3CCCCC3)c2)c([N+](=O)[O-])n1` it is -45.4%.
As for `O=C(COC(=O)c1cccc(S(=O)(=O)NCc2ccccc2)c1)Nc1ccccc1OC(F)F`, the figure is 11.5%; as for `COc1ccc(Cn2cc(C(=O)c3ccccc3)c(=O)c3cc(OC)ccc32)cc1`, -31.3%.
Regarding `Cc1ccccc1-c1cccc([C@@H]2C[C@H]3CN(Cc4cccnc4)C(=O)[C@]34CCCN24)c1`, the “hERG current change (%, negative = inhibition) at 10uM” value is -59%.
With `O=C(N/C(=C/c1ccccc1)C(=O)N1CCCCC1)c1ccc(Br)o1`, the “hERG current change (%, negative = inhibition) at 10uM” value is reported as -7.64%.
Consider `COCC(C)NC(=O)CCc1nnc(C2(c3ccc(Cl)cc3)CCC2)o1` (centres unmarked), for which the “hERG current change (%, negative = inhibition) at 10uM” value was 5.14%.
Take `COc1ccc(-c2cc(C(=O)N3CC(C)CC(C)C3)c3ccccc3n2)cc1` (centres unmarked): the “hERG current change (%, negative = inhibition) at 10uM” value is 5.7%.
The figure for `CN(c1ccc(C(=O)NCc2ccc3c(c2)OCO3)cc1)S(=O)(=O)c1ccccc1` is -4.02%.
Take `O=C(Nc1ccc(N2CCN(C(=O)C3CC3)CC2)cc1)c1cccs1`: the “hERG current change (%, negative = inhibition) at 10uM” value turned out to be 2.17%.
For the molecule `CC(C)(C)C(=O)Nc1ccc(-c2cc3cc(Cl)ccc3o2)cc1`, the “hERG current change (%, negative = inhibition) at 10uM” value is listed as 8.12%.
The figure for `Clc1cccc(CSc2nnc(-c3ccccn3)n2Cc2ccco2)c1` is -35.7%.
The figure for `O=C(COc1ccccc1-c1ccccc1)N/N=C/c1ccncc1` is -26.2%; for `CC(C)C[C@H](NC(=O)c1nc[nH]c1C(=O)NCc1ccc(CNC(=O)OC(C)(C)C)cc1)C(=O)OC(C)(C)C` it is 2.06%; for `CCOc1ccccc1NC(C)C(=O)Nc1cc(C(F)(F)F)ccc1N1CCOCC1` (centres unmarked) it is -6.23%.
As for `O=C1CCCc2c1cc(C(=O)NCc1ccco1)c(=O)n2-c1ccccc1`, the figure is -10.3%; as for `COC(=O)/C(=C/N(C)C)C(=O)N1CCN(c2ccc(Cl)c(Cl)c2)CC1`, -25%; as for `CCN(CC)CC#CCOC(c1ccccc1)c1ccccc1.Cl`, -43.3%.
Turning to `COc1ccccc1CC(=O)Nc1ccc(O)cc1C(=O)O`, the “hERG current change (%, negative = inhibition) at 10uM” value is recorded as 0.828%.
The figure for `CCc1ccc([C@@H]2C[C@H]3CN(Cc4ccccc4OC)C(=O)[C@]34CCCN24)cc1` is -70.7%; for `CCC(C)(C)C1CCc2[nH]nc(C(=O)NC(C)C)c2C1` (centres unmarked) it is 12.7%.
As for `CCOc1ccc2nc(CN3CCN(Cc4ccccc4OCC)C(CCO)C3)ccc2c1` (centres unmarked), the figure is -56.9%; as for `Cc1ccc(Cl)cc1N1CCN(C(=O)C2(S(=O)(=O)c3ccc(Cl)cc3)CC2)CC1`, -6.38%; as for `CCC(=NCCO)c1c(O)n(-c2ccc(Cl)cc2)c(=O)[nH]c1=O`, 15.5%.
